Screening results deposited in PubChem by National Center for Advancing Translational Sciences (NCATS).
NS1 function inh: qHTS Assay for Inhibitors of Influenza NS1 Protein Function | Potency, µM (titrated, usually from 46.1 µM), for the others: at the top dose activity, positive = more growth | 0.4% of 270,000 active; calls by dose curve; also: actives are rising curves; nearly all actives have a fitted effect of over 50% in size
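OD600 was taken as the measure of yeast growth restored by compound in an NS1-expressing S. cerevisiae strain. Cells had been washed out of glucose medium and diluted 1:100 into galactose -URA medium, pH 6.0.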
HCV inhibitor: qHTS Assay for Inhibitors of Hepatitis C Virus (HCV); Huh7.5.1 HCVcc-Cre infection, luciferase reporter, 44 h; Potency, µM (top dose mostly 41.8 µM), for inactives: top-dose activity change, negative = inhibition, hits mostly inhibitors; 3.4% of 340,000 active; AID 651820, 2012; also: % is scaled to controls: 0 for no effect and ±100 for the full control effect
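Reporter virus HCVcc-Cre (~0.5 moi) infects cells exposed to compound; seeding density 1,000 cells/well with 4 h settling beforehand. Luminescence, 15 sec read, taken 44 h post-infection following a 15 min RT substrate incubation.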
VACV mCherry inh: qHTS for Stage-Specific Inhibitors of Vaccinia Orthopoxvirus: mCherry Reporter Primary qHTS. Vaccinia virus mCherry reporter infection, fluorescence. Potency, µM (series often up to 36.5 µM), for the others: top-dose activity change, negative = inhibition, usual class: inhibitors. 0.63% of 310,000 active. AID 720579, 2013; calls by dose curve; tested in A549 cells; also: % is scaled to controls: 0 for no effect and ±100 for the full control effect; nearly all actives have a fitted effect of over 35% in size
Pf growth 48h: Primary qHTS for delayed death inhibitors of the malarial parasite plastid, 48 hour incubation; P. falciparum luciferase growth in erythrocytes, 48 h; Potency, µM (top dose mostly 28.7 µM), without a hit: at the highest dose activity change, negative = inhibition, actives largely listed as inhibitors; 5.9% of 310,000 active; AID 504832, 2011; also: % is scaled to controls: 0 for no effect and ±100 for the full control effect
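Here the parasites carry a stable luciferase gene and grow inside erythrocytes in Albumax-based RPMI medium with compound for one erythrocytic cycle. Activity is scored as loss of luminescent signal.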
Pf growth 96h: Primary qHTS for delayed death inhibitors of the malarial parasite plastid, 96 hour incubation. P. falciparum luciferase reporter growth, 96 h. Potency, µM (series often up to 28.7 µM), without a hit: top-dose activity change, negative = inhibition, usual class: inhibitors. 6.9% of 320,000 active; also: % is scaled to controls: 0 for no effect and ±100 for the full control effect
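P. falciparum expressing integrated firefly luciferase, in erythrocytes at 2% hematocrit, 0.05% parasitemia, incubated with compounds 96 h at 37 C, 5% CO2. Growth inhibition read as loss of luminescence; two-generation exposure targets delayed-death apicoplast inhibitors.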
Vaccinia Venus: qHTS for Stage-Specific Inhibitors of Vaccinia Orthopoxvirus: Venus Reporter Primary qHTS; Vaccinia virus Venus reporter expression, fluorescence; Potency, µM (titrated, usually from 36.5 µM), for inactives: at the highest dose activity change, negative = inhibition, most hits filed as inhibitors; 0.46% of 330,000 active; calls by dose curve; tested in A549 cells; also: % is scaled to controls: 0 for no effect and ±100 for the full control effect; nearly all actives have a fitted effect of over 30% in size
The depositor's hits bear a star. Only some compounds are listed: those with a hit (about 11% of all), similar ones and a draw of the others. Unless noted, calls follow the shape of the dose curve; as a rule, active = well fitted inhibition curve with a large enough effect; inconclusive = small, poorly fitted or top-dose-only effect, or another doubt; inactive = no such curve, though single readings can be large or run the other way. Potency is read from the fitted curve at half-maximal effect.

What do the screens show for `Cc1nc(N2CCN(c3ccccn3)CC2)c2c(C)c(C(=O)Nc3c(C)cc(Br)cc3C)sc2n1`?
NS1 function inh: 9%; HCV inhibitor: inconclusive; Pf growth 48h: 1.9µM*; Pf growth 96h: -23%

How did NC(=O)COC(=O)C12CC3CC(CC(O)(C3)C1)C2 do in these assays?
NS1 function inh: 0%; HCV inhibitor: 1%; VACV mCherry inh: 6%; Pf growth 48h: 6%; Pf growth 96h: -17%; Vaccinia Venus: 4%

How did CCCc1cc(=O)oc2cc(C)cc(OCC(=O)Nc3ccccn3)c12 do in these assays?
NS1 function inh: 6%; HCV inhibitor: inconclusive; Pf growth 48h: 0.93µM*; Pf growth 96h: 0.66µM*

What do the screens show for `Cn1nc([N+](=O)[O-])nc1Oc1ccccc1N`?
NS1 function inh: -31%; HCV inhibitor: 5%; Pf growth 96h: -17%

How did CCN(CC(=O)Nc1ccc(OC)cc1)C(=O)COc1cccc2c1OC(C)(C)C2 do in these assays?
HCV inhibitor: -17%; Pf growth 48h: inconclusive; Pf growth 96h: inconclusive

Results for COC(=O)[C@H](CCSC)NC(=O)Cn1cc(C)c(=O)[nH]c1=O ?
HCV inhibitor: 0.5µM*; VACV mCherry inh: inactive; Vaccinia Venus: -3%

What do the screens show for `COc1ccccc1C(=O)Nc1ccc2c3c(cccc13)CC2`?
NS1 function inh: -7%; HCV inhibitor: inconclusive; VACV mCherry inh: -14%; Pf growth 48h: 59%; Pf growth 96h: -13%; Vaccinia Venus: -10%

How did CCOc1ccccc1CNC(=O)c1cc2c(=O)n(Cc3ccco3)ccc2nc1C do in these assays?
VACV mCherry inh: -14%; Vaccinia Venus: -16%

How did O=C(c1ccoc1)N1CCC(CO)(CCc2ccccc2)CC1 do in these assays?
NS1 function inh: -4%; HCV inhibitor: -7%; VACV mCherry inh: -4%; Pf growth 48h: 6%; Pf growth 96h: 12µM*; Vaccinia Venus: -12%

How did CCCCCC(=O)N/N=C/c1ccco1 do in these assays?
NS1 function inh: 3%; HCV inhibitor: 9%; Pf growth 48h: 27%; Pf growth 96h: 13µM*

Results for O=C(CSc1nc(=O)n(CCN2CCOCC2)c2c1CCC2)Nc1ccc(OC(F)(F)F)cc1 ?
HCV inhibitor: inconclusive; VACV mCherry inh: inconclusive; Pf growth 48h: 10µM*; Pf growth 96h: -32%; Vaccinia Venus: -11%

What do the screens show for `CCC(CC)N1CCN(C(=O)c2cccc(Cl)c2)CC1`?
NS1 function inh: -4%; HCV inhibitor: -7%; VACV mCherry inh: -14%; Pf growth 48h: 16%; Pf growth 96h: 13µM*; Vaccinia Venus: -17%

Results for Cc1ccc(-c2nn(-c3ccccc3)cc2C(=O)N2CCN(c3ccccn3)CC2)cc1 ?
HCV inhibitor: 11µM*; VACV mCherry inh: -17%; Pf growth 48h: inconclusive; Pf growth 96h: inconclusive; Vaccinia Venus: inconclusive

How did O=C(O)C1CCCN(S(=O)(=O)c2ccc3c(c2)OCCO3)C1 (configuration not stated) do in these assays?
NS1 function inh: 3%; HCV inhibitor: 6%; VACV mCherry inh: inactive; Pf growth 48h: 0%; Pf growth 96h: 1%; Vaccinia Venus: -2%

Results for COc1ccc(CNC(=O)C2CCN(c3nc(-c4ccccc4)nc4c3CCC4)CC2)cc1 ?
NS1 function inh: 2%; HCV inhibitor: inconclusive; VACV mCherry inh: inactive; Pf growth 48h: 1.9µM*; Pf growth 96h: inconclusive; Vaccinia Venus: -14%

What do the screens show for `CN(C)S(=O)(=O)c1ccc2c(c1)c(=O)c(C(=O)N1CCOCC1)cn2C`?
NS1 function inh: 2%; HCV inhibitor: -1%; Pf growth 96h: 117%

What do the screens show for `CCCC(=O)NNC(=O)CCC(=O)NCc1ccccc1`?
NS1 function inh: 10%; HCV inhibitor: -4%; Pf growth 48h: 36%; Pf growth 96h: 37%
